Among the data in PubChem BioAssay (NCI) are growth values, retold here.

Each structure is given as a SMILES string. About 83,000 compounds went through this panel and 20% of them were active in at least one assay; those are over-represented in the sample as a whole.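 96-well plates, one dose, 48 hours. Percent growth reported; active if below 10.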 A number with no mark means an inactive call. The source made the active and inactive calls.

In this assay the test system is HL-60(TB) leukemia. Briefly: NCI-60 one-dose screen, 48 h (100 = growth as untreated, 0 = no growth, -100 = all killed). The settings on record: 10 µM unless noted.
For `OC[C@H]1OC([S-])[C@H](O)[C@@H](O)[C@@H]1O.[Au+]` (stereo not given in full), the growth was 95.1%. The figure for `CCOc1ccc(-n2nc(C(=O)Nc3ccccc3)nc2-c2cc(OC)c(OC)c(OC)c2)cc1` is 32.9%.

Take `c1csc(-c2nc(-c3cc4ccccc4c(N4CCOCC4)n3)cs2)c1`: the growth is 121%. The figure for `CCC12OC(COc3ccccc3)CN1CCN2c1ccccc1` (stereo not given) is 94.7% [100 µM].

Take `C=CC(=O)N1CCC[C@@H](n2nc(-c3ccc(Oc4ccccc4)cc3)c3c(N)ncnc32)C1`: the growth is 82.5%. In the case of `CC(=O)[C@H]1CC[C@H]2[C@@H]3CC[C@H]4CC=CC[C@]4(C)[C@H]3CC[C@]12C`, the growth is 69%. The figure for `CCOC(=O)c1cnc2c(C)cc(C)cc2c1NCCCN(C)C` is 9.86% (active); for `Cc1nn(C)c2ncnc(Nc3ccccc3Br)c12` it is 94.3%; for `Fc1cccc(F)c1C#Cc1ccc2cccnc2c1` it is 74.6%. The value for `C[n+]1c2ccccc2nc2ccccc21` was 13.3%. The value for `OB(O)c1ccsc1-c1nc2ccc3[nH]ncc3c2c2c1CCCC2` was 52.2%; that for `O=S(=O)(NCCCNc1nccc(-c2c(-c3ccc(F)cc3)nc3sccn23)n1)c1ccc(F)cc1` was 35.5%. Take `Nc1c2ccccc2nc2ccccc12` (tested in a mixture with another compound): the growth is 26.8%. Regarding `CC(C)=CC/C=C(/C)[C@H]1CC[C@]2(C)[C@@H]1CC[C@@H]1[C@@]3(C)CCC(=O)NC(C)(C)[C@@H]3CC[C@]12C`, the growth is -22.1% [100 µM] (active). The value for `Cc1ccc(-c2cc(C(=O)Nc3ccc(S(=O)(=O)N4CCCCC4)cc3)[nH]n2)c(O)c1` was 48.7%; that for `CCCc1n(Cc2ccc3ccccc3c2)cc[n+]1Cc1ccc2ccccc2c1` was -53.1% (active); that for `Cc1ccc(-c2cc3c(SCC(=O)Nc4cc(C(F)(F)F)ccc4Cl)nccn3n2)cc1` was 12.6%. In the case of `FC(F)(F)Oc1cccc(-c2cnc3ccc(-c4ccncc4)nn23)c1`, the growth is -19.3% (active). As for `CC(=O)OC[Si](C)(C)c1ccccc1`, the growth was 100%. The value for `COc1cccc(Nc2ncnc3cc(NC(=O)CCl)ccc23)c1` was -49.7% (active).

For `COc1ccc(OC)c([N+](=O)[O-])c1C=O`, the growth is 88.2%. The figure for `C=C(C)[C@@H]1CC[C@]2(COC(=O)c3ccccc3C(=O)O)CC[C@]3(C)[C@H](CC[C@@H]4[C@@]5(C)CC[C@H](OC(=O)c6ccccc6C(=O)O)C(C)(C)[C@@H]5CC[C@]43C)[C@@H]12` is 37.8% [100 µM]; for `COc1cc(C)c2sc3ccccc3c(=O)c2c1NCCN(C)C` it is 61.2%; for `O=C(/C=C/c1c[nH]c2ccccc12)c1ccc(O)c(CN2CCN(c3ccc(F)cc3)CC2)c1` it is 97%.

For `CCOC(=O)/C=C/C(=O)[C@H](CC(C)C)NC(=O)[C@H](Cc1ccccc1)NC(=O)OCc1ccccc1`, the growth was 25.9%. The figure for `C#CCOc1cccc(Nc2ncnc3cc(NC(=O)CCl)ccc23)c1` is -62.2% (active).

With `C(=N\Nc1nnc2n1N=C(c1ccccc1)CS2)/c1ccc(OCc2ccccc2)cc1`, the growth is 97.6%. As for `C=C(C)[C@@H]1CC[C@]2(C(=O)OCCOCCOCC[P+](c3ccccc3)(c3ccccc3)c3ccccc3)CC[C@]3(C)[C@H](CC[C@@H]4[C@@]5(C)CC[C@H](OC(=O)C(Cl)Cl)C(C)(C)[C@@H]5CC[C@]43C)[C@@H]12`, the growth was -47.8% (active). For the molecule `O=C(CCCCC(=O)Oc1c(Cl)cc(Cl)cc1[N+](=O)[O-])Oc1c(Cl)cc(Cl)cc1[N+](=O)[O-]`, the growth is 81.9%. As to `COc1ccc(-c2cn(Cc3ccc4c(Br)cc(Br)c(O)c4n3)nn2)cc1`, the growth is 48.6%.

As for `O=S(=O)(Nc1cc(Sc2nc3ccccc3s2)c(O)c2ccccc12)c1ccc2ccccc2c1`, the growth is 71.6%. Take `COc1ccc2[nH]c(-c3ccccc3)c(/C=C(\C#N)S(=O)(=O)c3ccccc3)c2c1`: the growth is 1.53% (active). For `COc1cc2c(cc1-c1c(C)noc1C)ncc1nc(C3CCOCC3)n(C3CCC(OC(F)F)CC3)c12` (stereo not given), the growth is 7.23% (active). The figure for `CCc1ccccc1NC(=O)c1sc2nc3c(cc2c1N)C(=O)CCC3` is -10.3% (active); for `COC(=O)c1ccc2[nH]c(O)c(C(=Nc3ccc(N(C)C(=O)CN4CCN(C)CC4)cc3)c3ccccc3)c2c1` it is -14.4% (active); for `COC12C=C/C(=C(/C(=O)OCc3ccccn3)C(=O)CCCCCCCCC3(OC)C=C/C(=C(/C(=O)OCc4ccccn4)C(=O)CCCCCCCC1)O3)O2` it is -19% (active). The value for `COc1cc(/C(=C2/O[C@@H]([C@H]3COC(C)(C)O3)[C@H]3OC(C)(C)O[C@@H]23)c2ccc3c(c2)OCO3)cc(OC)c1OC` was 86.1%. The figure for `COc1ccc(OC)c(C(=O)Nc2cccc(-c3cc(=O)c4ccccc4o3)c2)c1` is 89.4%; for `CC(=O)Oc1cc(OC(C)=O)c2ccccc2c1OC(C)=O` it is 23.3%; for `COc1ccc(/C=C/C(=O)c2ccc(Oc3ncnc4ccccc34)cc2)cc1OC` it is 54.7%.
